Bioassay records from PubChem.
KCNH2 3.1 block: KCNH2 3.1 (human) potassium channel inhibition; 340,000 tested, 0.95% active; activity change, % (tested at about 1.8 µM); U2OS KCNH2 3.1, thallium flux FluxOr; stronger effect = lower value;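 active = maximum activity change below -70%; inconclusive = maximum activity change from -70% to -50%; inactive = maximum activity change above -50%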;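 also: thallium influx rate constant from kinetic fluorescence after stimulation buffer; % is scaled to controls: 0 for no effect and ±100 for the full control effect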
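Measured as rate of thallium-driven FluxOr signal in transduced U2OS cells carrying the 3.1 channel, read kinetically for 2 min upon stimulation; values are rate constants scaled to DMSO control wells.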
CBFb-RUNX1 inh: inhibitors of human CBF-beta and RUNX1 interaction; 230,000 tested, under 10 active; Q01196+Q13951; AlphaScreen CBFb-His/RUNX1-biotin binding, biochemical; AID 1477; Potency, µM (top dose mostly 59.8 µM), for inactives: top-dose activity, negative = inhibition, hits mostly inhibitors; also: % of control where 0% means no effect
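Interaction loss through any mechanism counts as activity. Pre-formed complex of His-CBF-beta and biotin-RUNX1 (30 nM apiece) is incubated with compound 15 min, then with 50 ng nickel and 50 ng streptavidin beads for 90 min before AlphaScreen detection.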
KCNH2 WT inh: blocks the wildtype human KCNH2 potassium channel; Q12809; U2OS, BacMam KCNH2, thallium flux FluxOr; stronger effect = lower value; activity change, % at 1.84 µM; 340,000 tested, 0.37% active;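 active = maximum activity change below -70%; inconclusive = maximum activity change between -70% and -50%; inactive = maximum activity change above -50%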; also: % is scaled to controls: 0 for no effect and ±100 for the full control effect
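U2OS cells transduced with wild-type KCNH2 virus are loaded with FluxOr dye for 45 min, and thallium flux is measured in kinetic reads before and after stimulation buffer. Rate constants are normalized to DMSO controls.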
PLK1 PBD block: inhibitors of human PLK1 polo-box domain binding; Plk1 PBD binding of FITC phosphopeptide, fluorescence polarization; 360,000 tested, 2.8% active; Potency, µM, without a hit: max response, negative = inhibition, usual class: inhibitors; P53350; also: potency is read from the fitted curve at half-maximal effect; series mostly up to about 57 µM; % is scaled to controls: 0 for no effect and ±100 for the full control effect; nearly all actives have a fitted effect of over 65% in size
VDR inh: vitamin D3 receptor (human) inhibition | VDR-SRC2-3 peptide fluorescence polarization, 2 h | 400,000 tested, 0.93% active | P11473 | AID 504847 | Potency, µM, for inactives: max response, negative = inhibition, actives largely listed as inhibitors; also: potency is read from the fitted curve at half-maximal effect; % is scaled to controls: 0 for no effect and ±100 for the full control effect
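Measured by FP: displacement of SRC2-3 coactivator peptide from VDR by library compounds, following a two-hour ambient incubation.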
MBNL1-CUG inh: inhibitors of human MBNL1 binding to CUG repeat RNA; Q9NR56; TR-FRET MBNL1-His/biotin-(CUG)12 binding, 665/545 ratio; Potency, µM (series often up to 57.5 µM), for the others: top-dose activity change, negative = inhibition, hits mostly inhibitors; 280,000 tested, 0.036% active; active = well fitted inhibition curve with a large enough effect in the signal ratio, with a control signal flat, not every such curve was filed as active; inconclusive = small, poorly fitted or top-dose-only effect, or effect the other way, or a change in a side signal; inactive = no such curve, though single readings can be large or run the other way; the % refers to the signal ratio; also: potency is read from the fitted curve at half-maximal effect; % is scaled to controls: 0 for no effect and ±100 for the full control effect
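Compounds (final 92 nM to 58 uM) are added to His-tagged MBNL1 and biotin-(CUG)12, then terbium anti-His antibody and streptavidin-XL665 (5 nM final). After 60 min at room temperature, the 665/545 nm ratio is read.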
Numbers without * were called inactive; ? = inconclusive; nt = not tested or not shown; [ ] = another dose, or the depositor's remark. Compounds with a hit are over-represented: about 3.8% of the library has one in this group of screens. Unless noted, calls follow the shape of the dose curve; as a rule, active = well fitted curve in the direction sought with a large enough effect; inconclusive = small, poorly fitted or top-dose-only effect, or another doubt; inactive = no such curve, though single readings can be large; an effect the other way counts as inactive or inconclusive.

SMILES | KCNH2 3.1 block | CBFb-RUNX1 inh | KCNH2 WT inh | PLK1 PBD block | VDR inh | MBNL1-CUG inh
O=C(CN1CCOCC1)Nc1ccc(Br)cc1 | 9.3 | nt | -15.2 | 5.3% | -9.1% | -10.7%
CC(C)Cn1c(=O)c2sccc2n2c(CCCC(=O)Nc3ccc(Cl)cc3)nnc12 | nt | nt | nt | nt | 8.2% | nt
COc1ccc(CN2CCC(C(=O)c3ccc(Cl)cc3)CC2)cc1 | -96.9* | nt | -110.2* | -6.7% | 17.5% | -3.2%
CC(C)C[C@H]1CNC(=S)N1CC1CCN(CCCC2CCCCC2)CC1 | -71.7* | nt | 4.6 | -5.5% | -2.8% | nt
Cc1cccc(N(C)c2nc3ccccc3c3nnc(C)n23)c1 | nt | nt | nt | nt | -13.6% | nt
Nc1cccc2c(O)cc(S(=O)(=O)O)cc12 | 26.4 | nt | -6.2 | 13.4µM* | 12.6µM* | nt
CCc1ccc(NC(=O)CN(c2ccc(Cl)cc2)S(=O)(=O)c2ccsc2C(=O)OC)cc1 | nt | nt | nt | nt | 2.1% | nt
Cc1ccccc1NCC(=O)N/N=C/c1c[nH]c2ccccc12 | 16.6 | ? | -3.4 | 29.9µM* | -1.9% | -4.2%
COc1ccc(Cl)cc1-n1nnc(-c2nsc(NC(=O)c3ccccc3Cl)n2)c1C | nt | nt | nt | nt | 3.2% | nt
CC(O)CCC(=O)NCCNC(=O)CCC(C)O (stereo unspecified) | -5.6 | 5.0% | -12.2 | 10.6µM* | ? | 10.1%
O=S1(=O)C2CC3CCC2(CN1Cc1ccccc1)O3 (stereo unspecified) | nt | 11.2% | nt | nt | 3.9% | nt
COc1cccc(CNC(=O)Cn2ncn3nc(-c4cccs4)cc3c2=O)c1OC | nt | nt | nt | nt | 1.8% | nt
CCN1C(=NCCCCO)N[C@@H](c2ccccc2)C(C(=O)OC)=C1C | nt | nt | nt | nt | nt | -6.3%
Cc1cccc(-c2nn(C(=S)Nc3ccccc3)cc2-c2ccnc3ccccc23)n1 | nt | 6.5% | nt | nt | ? | nt
CC(C)=CCCC1(C)C=Cc2c(O)c3c(c(CC=C(C)C)c2O1)OC12C(=CCCC1C(C)(C)O[C@@]2(C/C=C(\C)C(=O)O)C(=O)O)C3=O (stereo partly specified) | nt | -12.9% | nt | nt | 44.7µM* | nt
S=C(c1nc2ccccc2[nH]1)N1CCOCC1 | -2.3 | 13.5% | 3.8 | 23.8µM* | ? | 5.7%
CCOc1cc(C(=O)Nc2cccc(-c3nc4ccccc4o3)c2)cc(OCC)c1OCC | nt | nt | nt | nt | -15.0% | nt
COc1ccc(NC(=O)Cn2nc3c(cc2=O)CCCC3)cc1Cl | nt | nt | nt | nt | 5.2% | nt
COc1ccc(NC(=O)CC2C(=O)N(c3ccccc3)C(=O)N2C2CCCCC2)cc1 (stereo unspecified) | nt | nt | nt | nt | -12.9% | nt
CCN(C(=O)CSc1nc2ccccc2n1Cc1ccc(F)cc1Cl)c1ccccc1 | nt | nt | nt | nt | -2.0% | nt
COCCc1ncc(CN2CCC(C(=O)Nc3cccc(-c4cscn4)c3)CC2)cn1 | -5.0 | nt | -3.8 | 18.9µM* | -27.5% | -16.5%
COc1ccc(OC)c(CNC(=O)C2CCN(S(=O)(=O)c3cn(C)cn3)CC2)c1 | nt | nt | nt | nt | 7.2% | nt
Cc1ccc(CNC(=O)c2cc3c(=O)n4ccccc4nc3n(CC3CCCO3)c2=N)cc1 (stereo unspecified) | -70.8* | 6.6% | -23.7 | -11.0% | 10.7% | ?
C=CCn1cc(CN2CCC(C(=O)Nc3cccc(-c4cccc(Cl)c4)c3)CC2)c(C)n1 | -93.0* | nt | -99.3* | -7.3% | -10.2% | -6.7%
CN(Cc1ccco1)c1nc(-c2cccc(C#N)c2)nc2ccccc12 | nt | nt | nt | nt | 44.7µM* | nt
COc1ccc(C(CCNCc2ccc(F)cc2)c2ccc(F)cc2)cc1 (stereo unspecified) | -6.5 | -0.3% | ? | -12.8% | -5.4% | nt
c1ccc(Nc2ncnc3ccc(-c4ccoc4)cc23)cc1 | nt | nt | nt | nt | 31.6µM* | nt
Cn1ncc2c(N3CCN(c4ccccc4Cl)CC3)ncnc21 | nt | nt | nt | nt | 15.4% | nt
Cc1ccc2c(c1)C(c1ccncc1)=NNC(c1ccccc1)=N2 | -2.1 | 2.7% | -1.8 | 21.2µM* | ? | 15.8%
CC1Cc2ccccc2N1c1ncnc2c1nnn2Cc1ccccc1Cl (stereo unspecified) | -0.6 | 4.0% | -2.0 | 26.7µM* | 1.7% | ?
